Results filed as inconclusive are left out. Unmarked numbers belong to inactive results. Calls of active or inactive are those of the source. The call rests on the fitted dose curve; in most records, active means well fitted cell-killing curve with a large enough effect; inconclusive means small, poorly fitted or top-dose-only effect, or effect the other way; inactive means flat fitted curve, though single readings scatter.
System: Tov-21-G
Test: Primary qHTS to identify gynecologic anti-cancer compounds using libraries of approved drugs and bioactive compounds (AID 1345084); further: nearly all actives have a fitted effect of over 55% in size
Details: Gynecologic cancer cell panel viability, ATPlite luminescence, 48 h; series mostly up to 57.5 µM; activity change, negative = cytotoxicity: at the top concentration
Outline: (§1)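 Five-point cytotoxicity, 48 h drug exposure at 37 C, 5% CO2, on cells seeded 16 h beforehand. ATP content read by ATPlite luminescence.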
On the % scale 0 is the no-effect control and ±100 the full control effect; potency means the concentration at half of the fitted maximal effect.

Compound | activity change, negative = cytotoxicity | Potency
CCn1c(-c2nonc2N)nc2c(C#CCO)ncc(OCCCN)c21 | -15.2% | 
C[C@@H]1CC[C@@]23CC[C@]4(C)[C@@](C=CC5[C@@]6(C)CC[C@H](O)C(C)(C)C6CC[C@]54C)(OC2=O)C3[C@H]1C (some centres not stated) | 2.45% [at 25.3 µM] | 
CC[C@@H](C)Nc1cc(C(=O)NC2CC3CCC(C2)N3c2ccc(C(=O)C3CC3)cn2)c(C)cc1C(N)=O (some centres not stated) |  | 0.398 µM (active)
Fc1ccc(-n2cc(CCCCN3CCC4(CC3)OCc3ccccc34)c3ccccc32)cc1 | -20.1% | 
COc1ccc(-c2ccc3c(N4CCOCC4C)nc(N4CCOCC4C)nc3n2)cc1CO (configuration not stated) |  | 0.251 µM (active)
CNc1nc(NCc2ccc(NS(C)(=O)=O)cc2Cl)cc(-c2ccccn2)n1 | 3.24% | 
CCC(C)CC(=O)OC1C(=O)C(CO)=CC(O)C1C(C)C (configuration not stated) |  | 25.1 µM (active)
COc1cc(O)c2c(c1)/C=C/C[C@H](O)[C@H](O)C(=O)/C=C\C[C@H](C)OC2=O |  | 17.8 µM (active)
C=CC(=O)N1CCC(Oc2cc3c(Nc4ccc(Cl)c(Cl)c4F)ncnc3cc2OC)CC1 |  | 25.1 µM (active)
COc1cc(N2CCC(N3CCN(C)CC3)CC2)ccc1Nc1ncc(Cl)c(Nc2ccccc2P(C)(C)=O)n1 |  | 7.08 µM (active)
COc1cc(C(=O)O)ccc1NC(=O)C1NC(CC(C)(C)C)C(C#N)(c2ccc(Cl)cc2F)C1c1cccc(Cl)c1F (configuration not stated) | -0.358% | 
COc1ccc(S(=O)(=O)Nc2c(C)cc(C)cc2C)cc1 | -2.91% | 
CCCc1cc(C)[nH]c(=O)c1CNC(=O)c1cc(-c2ccnc(N3CCN(C)CC3)c2)cc2c1cnn2C(C)C |  | 31.6 µM (active)
Cc1[nH]c(/C=C2\C(=O)Nc3ccc(S(=O)(=O)N(C)c4cccc(Cl)c4)cc32)c(C)c1C(=O)N1CCN(C)CC1 | -18.2% | 
COc1cc(-n2cnc3cc(-c4ccc(Cl)cc4)sc3c2=O)ccc1OCCN1CCCC1 | -10.2% | 
O=C(NCc1ccccc1-c1ccccc1C(=O)NCCc1ccccn1)OCc1ccccc1 | -1.14% | 
C/C(=C/C=C\C=C\Cc1cnco1)[C@@H](O)C(C)(C)C(N)=O | 8.84% | 
Cn1ncnc1[C@@H]1c2n[nH]c(=O)c3cc(F)cc(c23)N[C@H]1c1ccc(F)cc1 | -12.7% | 
CC(OC1OCCN(Cc2n[nH]c(=O)[nH]2)C1c1ccc(F)cc1)c1cc(C(F)(F)F)cc(C(F)(F)F)c1 (configuration not stated) | -3.74% | 
Cc1ccc(S(=O)(=O)N2CCC[C@H]2c2ccc(F)cc2)cc1 | 1.29% | 
C=C1C(=O)O[C@@H]2[C@H]1CC(=O)[C@H](C)[C@@](O)(C(=O)/C=C/C)[C@H]2OC(=O)C(C)CC (some centres not stated) |  | 12.6 µM (active)
COCc1c(Cl)ccc2c1CC[C@H]2c1ncc[nH]1 |  | 10 µM (active)
N#Cc1ccc(COc2ccc(-c3cccc4nc(NC(=O)C5CC5)nn34)cc2)cn1 | -25% | 
CCN(CC)CCCCCCNc1cc(OC)cc2c(C)ccnc12 | -5.23% | 
Cn1ncc(Cl)c1-c1cc(C(=O)N[C@H](CN)Cc2cccc(F)c2)sc1Cl |  | 1.58 µM (active)

System: Tov112D
Test: as above
Details: Gynecologic cancer cell panel viability, ATPlite luminescence, 48 h; series mostly up to 57.5 µM; activity change, negative = cytotoxicity: at the top concentration
Outline: as §1

Compound | activity change, negative = cytotoxicity
COc1c(C(O)CC(C)C)ccc2c1C(=O)OCc1cc(C)cc(O)c1O2 (configuration not stated) | -6.54% [at 38.5 µM]
C[C@@H]1CC[C@@]23CC[C@]4(C)[C@@](C=CC5[C@@]6(C)CC[C@H](O)C(C)(C)C6CC[C@]54C)(OC2=O)C3[C@H]1C (some centres not stated) | -1.37% [at 25.3 µM]
COc1cc(C(=O)O)ccc1NC(=O)C1NC(CC(C)(C)C)C(C#N)(c2ccc(Cl)cc2F)C1c1cccc(Cl)c1F (configuration not stated) | 2.33%
O=C(NCc1ccccc1-c1ccccc1C(=O)NCCc1ccccn1)OCc1ccccc1 | 6.54%
C/C(=C/C=C\C=C\Cc1cnco1)[C@@H](O)C(C)(C)C(N)=O | 22.2%
Cn1ncnc1[C@@H]1c2n[nH]c(=O)c3cc(F)cc(c23)N[C@H]1c1ccc(F)cc1 | 0.251%
Cc1ccc(S(=O)(=O)N2CCC[C@H]2c2ccc(F)cc2)cc1 | -1.96%
